# In PubChem BioAssay:
# Values without a mark were called inactive. For some assays here: Results with a measured potency or affinity are listed apart. Activity calls are given as the source filed them. Unless noted, the rule behind the calls is not given here.
# Experiments:
# [1] = antimalarial activity against Dd2 strain (AID 2302;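 active = growth inhibition above 50% at the single 2 µM test dose, taken to imply half-maximal potency below 2 µM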;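 note: 0% = DMSO untreated growth and 100% = chloroquine plus artemisinin killed control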); details: P. falciparum Dd2 in RBCs, LDH growth readout, 72 h; at 2 µM; active compounds read high
# [2] = HepG2 cytotoxicity, primary screen, cytotoxicity control for P. falciparum antimalarial project, cell-based, ATP luminescence (AID 2303;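 active = inhibition above 50%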;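 note: 0% = DMSO wells and 100% = digitonin-killed cells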); details: HepG2 viability, 24-48 h, at 10 µM, active compounds read high
# [3] = molecular target: L-lactate dehydrogenase (Plasmodium falciparum (isolate CDC / Honduras)) (UniProt Q27743); experiment: PfLDH activity inhibition – cell lysate, 3D7 strain, counter-screen for P. falciparum growth inhibition project (AID 2304);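 note: 0% = vehicle and 100% = reference inhibitor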; details: P. falciparum 3D7 crude extract, LDH APAD/NBT absorbance; at 2 µM; active compounds read high
# L-lactate dehydrogenase (Plasmodium falciparum (isolate CDC / Honduras)), sequence (Q27743 whole entry, looked up): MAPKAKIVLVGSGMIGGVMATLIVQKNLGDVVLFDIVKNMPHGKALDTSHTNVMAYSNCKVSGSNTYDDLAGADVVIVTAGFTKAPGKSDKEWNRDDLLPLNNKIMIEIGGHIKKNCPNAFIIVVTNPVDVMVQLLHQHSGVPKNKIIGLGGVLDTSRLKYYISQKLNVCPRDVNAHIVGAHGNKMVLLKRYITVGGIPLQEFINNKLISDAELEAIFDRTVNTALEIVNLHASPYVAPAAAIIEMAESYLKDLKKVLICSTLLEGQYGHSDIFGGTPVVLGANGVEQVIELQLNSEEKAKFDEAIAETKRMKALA
# [4] = inhibition of 3D7 malaria parasite growth – strain 3D7 (AID 2306);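 note: 0% = DMSO wells and 100% = chloroquine plus artemisinin control wells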; details: P. falciparum 3D7 erythrocytic growth, LDH absorbance, 72 h; at 2 µM; active compounds read high
# [5] = molecular target: Calcium-dependent protein kinase 1 (Plasmodium falciparum (isolate 3D7)) (UniProt P62344); experiment: PfCDPK1 kinase inhibitors, biochemical, TCAMS library (AID 1159585; cut-off not given, nearly all actives have IC50 up to about 0.98 µM;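 note: inhibitors leave more ATP so luminescence rises with inhibition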); details: recombinant PfCDPK1, Kinase-Glo ATP depletion luminescence
# Calcium-dependent protein kinase 1 (Plasmodium falciparum (isolate 3D7)), sequence (P62344 whole entry, looked up): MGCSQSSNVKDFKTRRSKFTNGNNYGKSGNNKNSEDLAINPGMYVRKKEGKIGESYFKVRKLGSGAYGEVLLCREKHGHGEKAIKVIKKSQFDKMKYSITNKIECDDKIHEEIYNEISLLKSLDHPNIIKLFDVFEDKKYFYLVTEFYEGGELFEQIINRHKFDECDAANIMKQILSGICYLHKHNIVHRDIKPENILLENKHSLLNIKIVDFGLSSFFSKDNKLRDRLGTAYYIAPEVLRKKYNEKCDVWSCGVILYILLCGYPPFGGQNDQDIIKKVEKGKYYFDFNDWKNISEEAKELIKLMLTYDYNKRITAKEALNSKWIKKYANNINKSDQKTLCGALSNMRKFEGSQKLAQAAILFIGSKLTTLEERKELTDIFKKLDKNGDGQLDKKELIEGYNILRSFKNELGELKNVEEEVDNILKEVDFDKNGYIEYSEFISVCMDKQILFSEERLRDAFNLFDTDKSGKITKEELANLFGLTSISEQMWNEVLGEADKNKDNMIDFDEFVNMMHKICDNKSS
# [6] = molecular target: Plasmodium falciparum protein kinase 6 (PK6, PF3D7_1337100) (UniProt Q8IDW1); experiment: PfPK6 kinase inhibitors, biochemical, TCAMS library (AID 1159586); details: recombinant PfPK6, Kinase-Glo ATP depletion luminescence
# Plasmodium falciparum protein kinase 6 (PK6, PF3D7_1337100), sequence (Q8IDW1 1-305): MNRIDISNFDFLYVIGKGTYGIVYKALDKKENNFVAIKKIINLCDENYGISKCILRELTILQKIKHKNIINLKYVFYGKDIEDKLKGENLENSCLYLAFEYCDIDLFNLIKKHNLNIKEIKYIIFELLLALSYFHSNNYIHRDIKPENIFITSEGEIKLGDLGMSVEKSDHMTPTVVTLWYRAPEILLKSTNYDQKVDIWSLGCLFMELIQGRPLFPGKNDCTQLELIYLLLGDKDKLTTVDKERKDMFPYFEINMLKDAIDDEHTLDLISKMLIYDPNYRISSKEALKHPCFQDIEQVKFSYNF
# [7] = molecular target: Protein kinase 7 (PK7), Plasmodium falciparum 3D7 (PF3D7_0213400) (UniProt Q7YTF7); experiment: inhibition of Plasmodium PK7 catalytic activity – biochemical, TCAMS antimalarial set, Kinase-Glo luminescence (AID 1159587); details: recombinant PfPK7, Kinase-Glo ATP depletion luminescence
# Protein kinase 7 (PK7), Plasmodium falciparum 3D7 (PF3D7_0213400), sequence (Q7YTF7 1-343): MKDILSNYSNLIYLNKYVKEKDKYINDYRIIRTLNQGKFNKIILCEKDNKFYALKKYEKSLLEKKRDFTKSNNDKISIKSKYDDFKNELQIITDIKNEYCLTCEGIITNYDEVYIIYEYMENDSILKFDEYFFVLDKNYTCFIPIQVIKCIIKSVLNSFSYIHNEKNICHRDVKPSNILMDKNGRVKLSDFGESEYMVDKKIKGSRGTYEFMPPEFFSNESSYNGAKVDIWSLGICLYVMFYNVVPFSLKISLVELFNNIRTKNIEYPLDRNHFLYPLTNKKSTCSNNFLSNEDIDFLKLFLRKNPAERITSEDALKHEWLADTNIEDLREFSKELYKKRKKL
# [8] = molecular target: Calcium-dependent protein kinase 4 (Plasmodium falciparum (isolate 3D7)) (UniProt Q8IBS5); experiment: PfCDPK4 kinase inhibitors, biochemical, TCAMS library (AID 1159588; cut-off not given, nearly all actives have IC50 up to about 0.91 µM); details: recombinant PfCDPK4, Kinase-Glo ATP depletion luminescence
# Calcium-dependent protein kinase 4 (Plasmodium falciparum (isolate 3D7)), sequence (Q8IBS5 whole entry, looked up): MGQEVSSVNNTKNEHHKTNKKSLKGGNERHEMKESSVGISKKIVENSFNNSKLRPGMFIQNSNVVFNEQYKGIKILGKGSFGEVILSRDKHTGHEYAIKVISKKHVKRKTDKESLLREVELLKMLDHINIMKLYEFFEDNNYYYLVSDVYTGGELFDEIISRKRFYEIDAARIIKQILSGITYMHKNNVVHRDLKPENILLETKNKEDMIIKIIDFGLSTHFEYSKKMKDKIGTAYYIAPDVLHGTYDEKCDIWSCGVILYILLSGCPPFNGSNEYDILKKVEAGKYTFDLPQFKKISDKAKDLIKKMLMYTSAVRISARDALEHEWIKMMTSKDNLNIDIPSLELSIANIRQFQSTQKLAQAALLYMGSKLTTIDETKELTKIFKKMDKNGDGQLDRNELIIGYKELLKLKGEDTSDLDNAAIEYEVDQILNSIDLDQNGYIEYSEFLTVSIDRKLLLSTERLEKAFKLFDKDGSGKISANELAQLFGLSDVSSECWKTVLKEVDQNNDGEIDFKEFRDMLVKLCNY
Structure (SMILES),growth inhibition [1],inhibition [2],inhibition [3] [%],growth inhibition [4],outcome [5],outcome [6],outcome [7],outcome [8]
O=S(=O)(Nc1ccc(CCN2CCC(N3CCCCC3)CC2)cc1)c1cccc2cccnc12,45%,14%,-3,101% (active),inactive,inactive,inactive,inactive
Cc1nc2ccc3ccc(CNc4ccc(C(=O)N[C@@H](CCC(=O)O)C(=O)O)cc4)cc3c2c(=O)[nH]1,95% (active),32%,0,89% (active),inactive,inactive,inactive,inactive
Nc1nc(N)c2c(CCc3ccc4ccccc4c3)cccc2n1,6%,56% (active),-2,102% (active),inactive,inactive,inactive,inactive
C[C@H]1CN(Cc2cccc(-c3cc(CNC(=O)c4cccc(C(=O)c5ccc(Cl)c(Cl)c5)c4)ccc3F)c2)CCN1,42%,40%,2,85% (active),inactive,inactive,inactive,inactive
CC(C)CNCc1cccc(-c2cccc(CN(CCN(C)C)C(=O)NCCc3ccccc3)c2)c1,83% (active),84% (active),-4,99% (active),inactive,inactive,inactive,inactive
Cc1cc(-c2cccc3c(C(=O)N4CCc5cc6nccc(N7CCCN(C)CC7)c6cc54)cccc23)cc(C)n1,100% (active),17%,6,100% (active),inactive,inactive,inactive,inactive
Cc1ccc(C(=O)NC2C(=O)NC2c2ccccc2)c(C)c1 (stereo not given),-1%,7%,-4,90% (active),inactive,inactive,inactive,inactive
Cn1nc(-c2cccc(CNC3CCc4ccccc43)c2)c2cnc(NC3CCCC3)nc21 (stereo not given),23%,14%,-1,100% (active),inactive,inactive,inactive,inactive
c1ccc2c(CNCCCCCCNCc3c(OCC4CC4)ccc4ccccc34)c(OCC3CC3)ccc2c1,97% (active),100% (active),-8,93% (active),inactive,inactive,inactive,inactive
C=CCc1cc(Cc2cnc(N)nc2N)cc(CCC)c1OC,1%,3%,0,83% (active),inactive,inactive,inactive,inactive
COc1cccc(-c2cccc(CNC3CCN(CC4Cn5c(=O)ccc6ccc(F)c4c65)CC3)c2)c1 (stereo not given),15%,23%,4,99% (active),inactive,inactive,inactive,inactive
Cc1cc(OCCCn2ccnc2)ccc1-c1csc(NC(N)=NCc2ccccc2)n1,42%,26%,2,92% (active),inactive,inactive,inactive,inactive
CC(=O)c1ccc(NC(=O)Nc2ccc3nccc(N4CCN(C)CC4)c3c2)cc1,93% (active),2%,-1,101% (active),inactive,inactive,inactive,inactive
CN1CCN(CCCN(Cc2ccc(-c3cccc(CNCc4ccc5c(c4)OCO5)c3)cc2)C(=O)NCCc2ccccc2)CC1,85% (active),36%,3,98% (active),inactive,inactive,inactive,inactive
Cc1ccccc1OCCCON1C(N)=NC(N)=NC1(C)C,97% (active),66% (active),4,95% (active),inactive,inactive,inactive,inactive
N=c1ccn(CC(=NO)c2ccc(Cl)c(Cl)c2)cc1,81% (active),23%,-2,87% (active),inactive,inactive,inactive,inactive
O=C(Nc1ccc(-c2nc3ccccc3[nH]2)cc1)c1cccc([N+](=O)[O-])c1,56% (active),45%,-3,101% (active),inactive,inactive,inactive,inactive
CC(=NNC(=S)NC(c1ccccc1)c1ccccc1)c1ccccn1,97% (active),45%,-2,98% (active),inactive,inactive,inactive,inactive
Cc1nc(C)c(CC(=O)Nc2cccc(-c3cccc(-c4nc5ccc(C(F)(F)F)cc5[nH]4)c3)c2)s1,30%,49%,-4,95% (active),inactive,inactive,inactive,inactive
COc1ccc(-c2c3c(=O)n(C)c(=O)n(C)c3c3nnc4ccccc4n23)cc1,86% (active),-7%,-2,96% (active),inactive,inactive,inactive,inactive

Structure (SMILES),growth inhibition [1],inhibition [2],inhibition [3] [%],growth inhibition [4],outcome [5],outcome [6],outcome [7],outcome [8]
COc1ccc(S(=O)(=O)NC2CCN(c3cc(C)nc(Nc4cccc(C#N)c4)n3)CC2)cc1,55% (active),9%,-4,88% (active),inactive,inactive,inactive,inactive
CCOC(=O)C1=C(C)N=c2sc(=Cc3ccccc3O)c(=O)n2C1c1ccc(OC)c2ccccc12 (stereo not given),38%,-6%,1,97% (active),inactive,inactive,inactive,inactive
Brc1ccc(Nc2nc3ccccc3nc2Nc2ccc(Br)cc2)cc1,100% (active),18%,-2,101% (active),inactive,inactive,inactive,inactive
O=C(Nc1ccc(Cn2ncc(N3CCCNCC3)c(Cl)c2=O)cc1)Nc1ccc(OCc2ccccc2)cc1,32%,15%,5,90% (active),inactive,inactive,inactive,inactive
CCC/C=C/c1c(CNCCCNc2cc(=O)c3ccccc3[nH]2)sc(CC)c1Br,71% (active),8%,-1,88% (active),inactive,inactive,inactive,inactive
COc1ccccc1N1CCN(CCCCNC(=O)c2ccc(NC(=O)c3ccc(OC(F)(F)F)cc3)cc2)CC1,39%,29%,-6,100% (active),inactive,inactive,inactive,inactive
NCCNc1ccc([N+](=O)[O-])cc1C(=O)Nc1cccc(Cl)c1,7%,23%,4,85% (active),inactive,inactive,inactive,inactive
N#CC(NC(=O)C=Cc1ccccc1)c1ccccc1 (stereo not given),3%,3%,-8,95% (active),inactive,inactive,inactive,inactive
CC(Cc1ccc(NC(=O)c2ccc(CC(C)NCc3ccc(Cl)cc3)cc2)cc1)NCCc1cccc(Cl)c1 (stereo not given),75% (active),95% (active),-5,101% (active),inactive,inactive,inactive,inactive
O=C(/C=C/c1ccc(Cl)c(Cl)c1)NCCCCCN1CCC(NC(=O)Nc2ccc(Cl)cc2Cl)CC1,33%,96% (active),-2,91% (active),inactive,inactive,inactive,inactive
O=C(Nc1ccc2c(c1)CCC2)N[C@H]1CCN(CCCCCNC(=O)[C@@H]2C[C@H]2c2ccc(Cl)c(Cl)c2)C1,-3%,37%,2,86% (active),inactive,inactive,inactive,inactive
Cn1ccnc1CNC(=O)c1ccc(-c2cccc(-c3nc4ccc(C(F)(F)F)cc4[nH]3)c2)cc1,80% (active),20%,3,101% (active),inactive,inactive,inactive,inactive
COc1ccc(-c2ccc(NC(=O)c3ccc(C#N)cc3)cc2)cc1CNC(C)C,38%,19%,-3,100% (active),inactive,inactive,inactive,inactive
CCc1cc(NC(=O)Nc2ccnc3ccccc23)ccc1OC,24%,-6%,2,85% (active),inactive,inactive,inactive,inactive
O=C(Nc1ccc(Cl)c(Cl)c1)C1CCC(=O)N1[C@@H](Cc1ccccc1)C(=O)NCCc1ccc(Cl)cc1 (stereo not given in full),-9%,3%,0,95% (active),inactive,inactive,inactive,inactive
C[C@H](NC(=O)c1c(CN2CCC(N3CCCCC3=O)CC2)c(-c2cccs2)nc2ccccc12)C1CCCCC1,73% (active),8%,2,91% (active),inactive,inactive,inactive,inactive
COc1cc(-c2nc3c4ccccc4c4ccccc4c3[nH]2)cc(OC)c1OC,10%,4%,5,90% (active),inactive,inactive,inactive,inactive
O=C(Nc1cccc(Cl)c1)N(CCCn1ccnc1)Cc1csc(-c2ccc(CNCc3ccccc3)cc2)n1,45%,11%,4,102% (active),inactive,inactive,inactive,inactive
CCNc1cc(C(=O)N[C@@H](Cc2ccccc2)[C@H](O)CNC(C)(C)Cc2cccc(OC)c2)cc(N2CCCC2=O)c1,97% (active),7%,-8,99% (active),inactive,inactive,inactive,inactive
Cc1cc(C(=O)NC2CCN(CC3(c4ccccc4)CCCCC3)CC2)on1,95% (active),-3%,-3,97% (active),inactive,inactive,inactive,inactive
